SARS PLP yeast – SARS-CoV PLP inhibition in yeast; Potency, µM (highest dose often 32.9 µM), for the others: at the top dose activity, positive = growth rescue, actives largely listed as activators; S. cerevisiae expressing SARS-CoV PLpro, growth rescue; AID 485353; actives 0.19% (n = 330,000); calls by dose curve; further: potency means the concentration at half of the fitted maximal effect; 0% is about no effect; nearly all actives have a fitted effect of over 55% in size
NS1 inh – blocks influenza NS1 protein function | Potency, µM (highest dose often 46.1 µM), inactives show at the highest dose activity, positive = more growth | actives 0.4% (n = 270,000); calls by dose curve; further: potency means the concentration at half of the fitted maximal effect; actives are rising curves; nearly all actives have a fitted effect of over 50% in size
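A cell-based growth assay was used: compounds that relieve NS1-induced slow growth of budding yeast raise OD600. Assay medium was yeast nitrogen base with ammonium sulphate and -URA supplement, pH 6.0, with 2% galactose.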
LmPK inh – blocks Leishmania mexicana pyruvate kinase activity; AID 1721; purified LmPK, Kinase-Glo ATP luminescence, 1 h; Potency, µM (titrated, usually from 57.5 µM), for inactives: top-dose activity change, negative = inhibition, actives largely listed as inhibitors; actives 0.37% (n = 290,000); further: potency means the concentration at half of the fitted maximal effect; on the % scale 0 is the no-effect control and ±100 the full control effect
Target sequence (Q27686 whole entry, looked up): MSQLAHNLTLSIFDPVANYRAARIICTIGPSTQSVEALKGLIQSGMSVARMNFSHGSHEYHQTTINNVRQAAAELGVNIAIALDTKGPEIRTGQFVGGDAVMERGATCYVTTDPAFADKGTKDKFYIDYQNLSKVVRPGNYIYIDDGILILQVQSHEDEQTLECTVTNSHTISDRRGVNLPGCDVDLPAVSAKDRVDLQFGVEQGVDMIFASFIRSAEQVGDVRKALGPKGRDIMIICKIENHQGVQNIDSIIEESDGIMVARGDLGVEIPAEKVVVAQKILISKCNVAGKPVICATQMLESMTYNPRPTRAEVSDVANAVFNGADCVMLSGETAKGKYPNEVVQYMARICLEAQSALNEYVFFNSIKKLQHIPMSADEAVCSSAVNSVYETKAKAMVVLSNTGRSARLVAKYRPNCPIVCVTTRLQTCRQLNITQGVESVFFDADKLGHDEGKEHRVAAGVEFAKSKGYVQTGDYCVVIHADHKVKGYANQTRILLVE
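Purified LmPK (0.1 nM) converted ADP (0.1 mM) to ATP with PEP (0.5 mM) in imidazole buffer pH 7.2 with KCl and MgCl2, 1 h at room temperature. ATP was read by Kinase-Glo luminescence; data normalized to uninhibited and no-enzyme controls.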
CHX counter – affects cycloheximide protein synthesis inhibition readout, counter-screen. cell reporter, cycloheximide protein synthesis inhibition counterscreen. max response, %. actives 12% (n = 300,000). AID 2314; in the data active means max response mostly above about 13%, no sharp cut-off; inactive means mostly below about 14%; further: read at 38.3 µM for the half of the compounds with a filed dose; 0% is about no effect
Tb PYK inh – blocks Trypanosoma brucei pyruvate kinase. Q57TT1. TbPYK enzyme, Kinase-Glo Plus ATP luminescence, 45 min. Potency, µM (doses to about 76.8 µM), for the others: top-dose activity, negative = inhibition, usual class: inhibitors. actives 0.12% (n = 410,000); further: potency means the concentration at half of the fitted maximal effect; on the % scale 0 is the no-effect control and ±100 the full control effect; nearly all actives have a fitted effect of over 50% in size
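Luminescence from Kinase-Glo Plus, added after a 45-minute room-temperature reaction, served as the end-point read-out. The enzyme and substrate were preincubated with compound before ADP (130 uM final) initiated turnover. Concentration-effect curves came from normalized qHTS data.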
Shiga toxin inh – inhibitors of Shiga toxin in Vero cells | Vero cells, Shiga toxin protein synthesis inhibition reporter | inhibition, % at 38.7 µM | actives 9.2% (n = 290,000) | AID 2315; in the data active means inhibition mostly above about 28%, no sharp cut-off; inactive means mostly below about 43%; further: 0% is about no effect
* = called active by the depositor; ? = inconclusive; . = no result given; + = active, no number. The entries come from a sample that favours hits as a whole. Unless noted, the call rests on the fitted dose curve; in most records, active means well fitted curve in the direction sought with a large enough effect; inconclusive means small, poorly fitted or top-dose-only effect, or another doubt; inactive means no such curve, though single readings can be large; an effect the other way counts as inactive or inconclusive.

SMILES | SARS PLP yeast | NS1 inh | LmPK inh | CHX counter | Tb PYK inh | Shiga toxin inh
Brc1cccc(CNCC2CCCO2)c1 (centres undefined) | -2.0% | -4.4% | -1.2% | -3.0 | 0.2% | .
O=C(O)COc1ccc2c(c1)O/C(=C\c1cccs1)C2=O | -2.8% | -3.9% | -14.2% | -1.4 | -2.9% | 5.4
c1ccc(OCCNc2ccn3nc(-c4ccc(OCCN5CCOCC5)cc4)cc3n2)cc1 | . | . | . | . | 0.1% | .
CC(C)n1c(CN2CCN(C(=O)c3ccco3)CC2)nc2c1c(=O)n(C)c(=O)n2C | -0.7% | 3.8% | 1.0% | -1.4 | -13.9% | -6.0
COc1ccc(OC)c(C(=O)c2coc3ccc(O)cc23)c1 | -11.6% | -8.7% | 10.0% | 25.4* | 5.1% | 103.4*
COc1ccc(OC)c(/C=N/NC(=O)c2csc3ccccc23)c1 | -2.5% | 0.2% | -1.5% | 3.8 | 3.7% | -7.2
O=[N+]([O-])c1cccc(-c2ccc(/C=N/n3c(-c4ccccc4)n[nH]c3=S)o2)c1 | 6.8% | 9.0% | 1.7% | -4.9 | -19.1% | -5.8
COc1ccccc1NC(=O)Cn1c(=O)n(Cc2ccccc2)c(=O)c2sc3ccccc3c21 | . | . | . | . | -5.2% | .
CS(=O)(=O)Nc1ccc(C(=O)Nc2ccc3c(c2)OCO3)cc1 | -3.8% | . | -9.5% | 25.8* | 0.4% | 52.6*
CCOC(=O)C(=O)Cc1nc2ccccc2s1 | -3.2% | -41.7% | 3.4% | 11.8* | -4.9% | 28.8
CCCCNC(=O)C[C@@H]1C[C@@]2(C(=O)OC)CCCCC=C2N(Cc2cccc3ccccc23)C1=O | . | . | . | . | -7.1% | .
Cc1cccc(NC(=O)CSc2nc3ccccc3o2)c1 | -12.9% | 2.4% | 0.1% | 38.1* | -1.9% | 119.3*
FC(F)(F)c1ccnc(N2CCN(Cc3cnc(-c4ccccc4)[nH]3)CC2)c1 | -0.9% | -2.9% | 2.9% | 62.7* | -0.5% | 61.2*
Cn1c(-c2cc3ccccc3oc2=O)nc2ccccc21 | -0.2% | -2.0% | -13.7% | 40.4* | 2.0% | 103.6*
Cc1cccc(-c2noc(-c3cc4ccccc4oc3=O)n2)c1 | 0.2% | -5.2% | -20.7% | 29.4* | -0.4% | 84.9*
CCOc1ccc(OCC(=O)Nc2ccc(OC)cc2[N+](=O)[O-])cc1 | 22.2% | 3.3% | 4.6% | 1.6 | -4.4% | -2.6
O=C(Cn1c(=O)nc(-c2ccccc2)c2cc(Cl)ccc21)NCCc1ccccc1 | . | . | . | . | 0.2% | .
C/C(=N\Nc1ccc(C)c(Cl)c1)c1cccnc1 | -6.7% | -51.5% | -4.9% | 41.2* | -1.0% | 88.7*
C[C@@H]1CN([C@H](C)CO)C(=O)CCCn2nncc2CO[C@H]1CN(C)S(=O)(=O)c1ccc(Oc2ccccc2)nc1 | . | . | . | . | -2.7% | .
COc1ccc(-n2nc3c(c2NC(=O)CCCCl)CSC3)cc1 | -3.9% | 2.7% | 6.2% | 16.4* | -0.8% | 28.1
CC(C)c1csc(CN2CCCC(CNC(=O)c3cccc4ccccc34)C2)n1 (centres undefined) | -0.9% | -3.1% | -4.3% | -2.4 | -1.9% | -3.6
CCn1nc(C)c(CCN(C)C(=O)Nc2ccc(C)c(Cl)c2)c1C | . | . | . | . | 1.0% | .
COc1ccc2nc(/C=N/NC(=O)[C@H](C)NC(=O)OC(C)(C)C)ccc2c1 | 17.0% | 1.9% | -0.1% | 16.3* | . | +
Cn1cnnc1SCC(=O)Nc1nc(-c2ccccc2)cs1 | -1.5% | 4.9% | -3.0% | 13.0* | 0.1% | 4.7
Cc1cccc(CC(=O)c2c[nH]c3ccccc23)c1 | 0.1% | -2.0% | 0.6% | 16.5 | 3.2% | 51.2*
SMILES | SARS PLP yeast | NS1 inh | LmPK inh | CHX counter | Tb PYK inh | Shiga toxin inh
CC(=O)Nc1cccc(NC(=O)CCc2ccccc2)c1 | -5.1% | 8.6% | 7.1% | 24.0 | 0.1% | 138.5*
CCC(=O)Nc1ccc(NC(=S)NC(=O)c2oc3ccccc3c2C)cc1 | 8.5% | -3.6% | 0.2% | -3.0 | -14.0% | -7.2
CN(CC(=O)Nc1ccc(Br)cc1)S(=O)(=O)c1cccc2nsnc12 | . | . | . | . | 1.1% | .
Nc1c(Cl)nc(-c2ccccc2)nc1Cl | -2.5% | . | 0.7% | 13.8* | -0.7% | 21.0
Cc1ccc(C(=O)N2[C@@H]3CN(C)C(=O)[C@@]2(Cc2ccccc2)[C@H]2C(=O)N(C)C(=O)[C@@H]32)cc1 | . | . | . | . | 3.0% | .
Cc1c(C(=O)N2CCc3ccccc32)oc2ccccc12 | -16.2% | -22.6% | ? | 55.0* | 0.4% | 68.5*
COc1ccccc1CN1CC2(CCN(S(C)(=O)=O)CC2)C1 | . | . | . | . | -3.5% | .
CC1(C)C(=O)Nc2ccccc2N1C(=O)CSc1nc(-c2ccccc2)cs1 | 7.8% | 3.9% | -2.4% | 16.3* | -15.4% | 29.4
CC(=O)N(C)c1ccc(NC(=S)NCC(C)C)cc1 | 0.7% | 4.1% | 3.1% | 15.2* | 1.7% | 35.3
O=C(N/N=C/c1cccc2nccnc12)c1ccncc1 | 0.5% | 5.8% | -0.1% | 2.4 | -0.5% | -12.1
Cc1cc(C)c2c(N)c(C(=O)Nc3ccccc3Br)sc2n1 | -6.5% | -8.2% | 0.1% | 24.2* | -3.1% | 38.8*
CCOC(=O)c1ccc(N2C(=O)C3CC=CCC3C2=O)cc1 (centres undefined) | -4.9% | 6.3% | -1.9% | 18.7* | -0.8% | 20.8
Cc1ccc(-c2nnc(NC3CCCC3)s2)cc1 | -2.5% | -1.7% | -2.8% | 53.8* | -5.1% | 52.7*
Nc1cc(Br)cc2c1[nH]c(=O)c1ccccc12 | . | . | . | . | -3.1% | .
Cc1cccc(N2CCN(C(=O)CN3C(=O)COc4ccc(S(=O)(=O)N5CCC(C)CC5)cc43)CC2)c1C | . | . | . | . | -2.3% | .
COc1ccc(CCNC(=O)c2cnc3ccccc3n2)cc1 | -4.1% | -31.3% | -0.3% | 14.5* | -3.3% | 43.1
COc1ccc(-c2nn(-c3ccccc3)cc2/C=C2/SC(=S)N(CCC(=O)O)C2=O)cc1 | -0.8% | 3.4% | 2.0% | 9.1 | 8.8% | 28.9
O=C(NCc1ccccn1)C(F)(F)C(F)(F)C(=O)NCc1ccccn1 | -3.5% | ? | -4.4% | -4.3 | -9.4% | -6.9
CC1CCN(C(=S)NC(=O)c2cccs2)CC1 | 10.2% | . | -0.7% | 12.1 | ? | 9.1
CC(=O)c1c(C)[nH]c(C(=O)Nc2cc(C)ccc2C)c1C | -7.8% | 0.3% | 4.6% | -2.6 | 0.1% | -13.8
CCOc1ccc(S(=O)(=O)Oc2ccc3ccccc3c2)cc1 | -6.4% | -14.9% | -1.7% | 29.0* | 1.0% | 43.4*
Cc1ccc(C2=Nc3ccccc3S[C@@H](c3cccc([N+](=O)[O-])c3)C2)cc1 | . | -3.2% | . | . | . | .
CC(C)C[C@H](NC(=O)[C@H](CCCCN)NC(=O)CNC(=O)[C@H](CC(C)C)NC(=O)[C@@H](NC(=O)[C@@H]1CSSC[C@H](N)C(=O)N[C@@H](CO)C(=O)N[C@@H](CC(N)=O)C(=O)N[C@@H](CC(C)C)C(=O)N[C@@H](CO)C(=O)N[C@@H]([C@@H](C)O)C(=O)N1)C(C)C)C(=O)N[C@@H](CO)C(=O)N[C@@H](CCC(N)=O)C(=O)N[C@@H](CCC(=O)O)C(=O)N[C@@H](CC(C)C)C(=O)N[C@@H](Cc1cnc[nH]1)C(=O)N[C@@H](CCCCN)C(=O)N[C@@H](CC(C)C)C(=O)N[C@@H](CCC(N)=O)C(=O)N[C@H](C(=O)N[C@@H](Cc1ccc(O)cc1)C(=O)N1CCC[C@H]1C(=O)N[C@@H](CCCNC(=N)N)C(=O)N[C@H](C(=O)N[C@@H](CC(N)=O)C(=O)N[C@H](C(=O)NCC(=O)N[C@@H](CO)C(=O)NCC(=O)N[C@H](C(=O)N1CCC[C@H]1C(N)=O)[C@@H](C)O)[C@@H](C)O)[C@@H](C)O)[C@@H](C)O | . | . | . | -7.9 | . | -6.1
CCOc1ccc(CNC(=O)CCC(=O)N2CC3CCCN3c3ccccc32)cc1 (centres undefined) | . | . | . | . | -8.0% | .

Source: PubChem BioAssay
